Results reported in paper PMC7862700, “An all-to-all approach to the identification of sequence-specific readers for epigenetic DNA modifications on cytosine”.

Legend:
Test in all cases: DAPPL (digital affinity profiling via proximity ligation, sequencing); 10 mM Tris-HCl pH 7.5, 50 mM NaCl, 1 mM DTT, 4% glycerol, room temperature, 30 min; GST-TFs on glutathione beads, 16-mer random dsDNA library, 0.1% formaldehyde crosslink after washing; high values mean tight binding
SPIB = SPIB (Homo sapiens, UniProt Q01892 1-262); settings: protein: recombinant; tags: N-terminal GST; dsDNA, one strand shown
Method in brief: (§1)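 Binding signal is each hexamer's read frequency for a factor divided by its frequency in the tag-only sample. The factors were GST-fused human transcription factors from yeast, captured on glutathione beads, DNA-barcoded and pooled with that sample. Pools were incubated with 200 nmole of a random double-stranded 16-mer DNA library in Tris/NaCl/DTT/glycerol buffer at room temperature for 30 min, then washed, crosslinked with 0.1% formaldehyde, proximity-ligated with BsaI/T4 ligase (1 h, 37 °C), PCR-amplified and sequenced on an Illumina NextSeq500.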

HSF1 = HSF1 (Homo sapiens, UniProt Q00613 1-529); settings: protein: recombinant; tags: N-terminal GST; chain copies: 3; dsDNA, one strand shown
Method in brief: as §1

SPIC = target: T1, SPIC (Homo sapiens, UniProt Q8N5J4 1-248); settings: protein: recombinant; tags: N-terminal GST; dsDNA, one strand shown
T1 sequence: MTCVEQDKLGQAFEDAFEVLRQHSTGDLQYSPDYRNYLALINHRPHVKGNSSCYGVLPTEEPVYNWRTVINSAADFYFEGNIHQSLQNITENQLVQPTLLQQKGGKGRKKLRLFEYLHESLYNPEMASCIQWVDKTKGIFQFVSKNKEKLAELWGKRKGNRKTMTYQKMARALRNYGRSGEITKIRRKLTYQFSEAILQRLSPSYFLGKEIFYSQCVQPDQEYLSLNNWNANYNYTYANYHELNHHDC
Method in brief: as §1

ELF4 = ELF4 (Homo sapiens, UniProt Q99607 1-663); settings: protein: recombinant; tags: N-terminal GST; dsDNA, one strand shown
Method in brief: as §1

ETV2 = target: T2, ETV2 (Homo sapiens, UniProt O00321 1-342); settings: protein: recombinant; tags: N-terminal GST; dsDNA, one strand shown
T2 sequence: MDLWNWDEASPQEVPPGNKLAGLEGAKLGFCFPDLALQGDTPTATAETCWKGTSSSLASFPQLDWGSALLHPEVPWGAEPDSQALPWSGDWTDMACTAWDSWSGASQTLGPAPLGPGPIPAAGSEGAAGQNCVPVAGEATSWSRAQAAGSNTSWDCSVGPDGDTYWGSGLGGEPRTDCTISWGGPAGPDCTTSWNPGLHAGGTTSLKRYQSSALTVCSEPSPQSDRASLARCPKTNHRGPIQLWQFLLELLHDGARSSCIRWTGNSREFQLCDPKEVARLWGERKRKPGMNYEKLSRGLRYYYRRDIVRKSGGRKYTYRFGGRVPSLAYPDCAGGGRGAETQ
Method in brief: as §1

ELF3 = target: T3, ELF3 (Homo sapiens, UniProt P78545 1-371); settings: protein: recombinant; tags: N-terminal GST; dsDNA, one strand shown
T3 sequence: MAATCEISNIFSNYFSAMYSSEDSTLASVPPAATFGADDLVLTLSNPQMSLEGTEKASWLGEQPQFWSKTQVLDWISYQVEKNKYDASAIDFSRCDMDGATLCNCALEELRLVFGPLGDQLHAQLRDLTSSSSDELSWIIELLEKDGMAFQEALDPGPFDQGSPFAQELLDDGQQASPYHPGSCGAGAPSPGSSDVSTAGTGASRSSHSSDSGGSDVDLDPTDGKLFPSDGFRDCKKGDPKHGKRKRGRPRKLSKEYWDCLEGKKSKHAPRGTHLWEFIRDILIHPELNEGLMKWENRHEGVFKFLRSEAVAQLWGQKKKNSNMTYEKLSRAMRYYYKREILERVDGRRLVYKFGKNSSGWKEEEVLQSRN
Method in brief: as §1

CRX = CRX (Homo sapiens, UniProt O43186 1-299); settings: protein: recombinant; tags: N-terminal GST; dsDNA, one strand shown
Method in brief: as §1

ETV1 = ETV1 (Homo sapiens, UniProt P50549 1-477); settings: protein: recombinant; tags: N-terminal GST; dsDNA, one strand shown
Method in brief: as §1

ETV3L = target: T4, ETV3L (Homo sapiens, UniProt Q6ZN32 1-361); settings: protein: recombinant; tags: N-terminal GST; dsDNA, one strand shown
T4 sequence: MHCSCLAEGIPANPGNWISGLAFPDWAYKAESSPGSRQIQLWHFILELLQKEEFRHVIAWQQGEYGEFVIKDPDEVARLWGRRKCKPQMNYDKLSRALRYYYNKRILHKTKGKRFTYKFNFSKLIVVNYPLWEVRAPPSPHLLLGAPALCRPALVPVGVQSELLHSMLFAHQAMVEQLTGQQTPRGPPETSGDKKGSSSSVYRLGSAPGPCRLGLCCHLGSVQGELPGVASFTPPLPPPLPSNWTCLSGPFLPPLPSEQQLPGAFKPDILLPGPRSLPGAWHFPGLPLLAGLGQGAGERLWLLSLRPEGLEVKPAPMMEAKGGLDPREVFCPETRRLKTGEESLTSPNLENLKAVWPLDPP
Method in brief: as §1

ETS2 = target: T5, ETS2 (Homo sapiens, UniProt P15036 1-469); settings: protein: recombinant; tags: N-terminal GST; dsDNA, one strand shown
T5 sequence: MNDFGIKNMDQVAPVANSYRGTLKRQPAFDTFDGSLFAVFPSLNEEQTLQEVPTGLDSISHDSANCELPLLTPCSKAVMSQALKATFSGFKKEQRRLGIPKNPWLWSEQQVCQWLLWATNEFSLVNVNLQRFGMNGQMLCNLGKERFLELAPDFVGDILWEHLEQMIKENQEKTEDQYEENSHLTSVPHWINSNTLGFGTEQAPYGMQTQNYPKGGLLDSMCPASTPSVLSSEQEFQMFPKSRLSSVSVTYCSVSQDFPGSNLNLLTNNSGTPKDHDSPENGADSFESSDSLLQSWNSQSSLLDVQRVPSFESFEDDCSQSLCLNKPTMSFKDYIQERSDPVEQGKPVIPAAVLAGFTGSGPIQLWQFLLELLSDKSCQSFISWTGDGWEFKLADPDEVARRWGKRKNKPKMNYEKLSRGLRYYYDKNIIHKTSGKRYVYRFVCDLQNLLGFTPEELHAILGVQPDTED
Method in brief: as §1

SPDEF = target: T6, SPDEF (Homo sapiens, UniProt O95238 1-335); settings: protein: recombinant; tags: N-terminal GST; dsDNA, one strand shown
T6 sequence: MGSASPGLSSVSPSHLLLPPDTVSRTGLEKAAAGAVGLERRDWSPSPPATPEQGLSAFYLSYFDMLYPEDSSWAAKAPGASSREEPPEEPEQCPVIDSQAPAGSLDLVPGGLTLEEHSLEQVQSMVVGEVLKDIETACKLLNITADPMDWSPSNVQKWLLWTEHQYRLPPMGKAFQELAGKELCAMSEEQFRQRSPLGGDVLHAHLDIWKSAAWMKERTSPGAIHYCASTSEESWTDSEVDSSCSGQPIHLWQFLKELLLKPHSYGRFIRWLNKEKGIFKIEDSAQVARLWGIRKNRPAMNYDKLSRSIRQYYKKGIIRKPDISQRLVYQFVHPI
Method in brief: as §1

ETV7 = target: T7, ETV7 (Homo sapiens, UniProt Q9Y603 1-341); settings: protein: recombinant; tags: N-terminal GST; dsDNA, one strand shown
T7 sequence: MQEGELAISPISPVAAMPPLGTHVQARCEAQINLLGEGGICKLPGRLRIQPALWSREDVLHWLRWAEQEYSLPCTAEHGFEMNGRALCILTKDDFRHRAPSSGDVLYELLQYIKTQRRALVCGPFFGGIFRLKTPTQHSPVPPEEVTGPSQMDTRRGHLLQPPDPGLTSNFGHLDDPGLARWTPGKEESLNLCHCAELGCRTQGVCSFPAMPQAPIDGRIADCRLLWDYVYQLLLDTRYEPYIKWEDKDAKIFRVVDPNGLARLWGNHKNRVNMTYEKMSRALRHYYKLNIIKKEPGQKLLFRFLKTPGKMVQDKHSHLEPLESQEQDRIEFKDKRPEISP
Method in brief: as §1

ETV3 = target: T8, ETV3 (Homo sapiens, UniProt P41162-2 1-143); settings: protein: recombinant; tags: N-terminal GST; dsDNA, one strand shown
T8 sequence: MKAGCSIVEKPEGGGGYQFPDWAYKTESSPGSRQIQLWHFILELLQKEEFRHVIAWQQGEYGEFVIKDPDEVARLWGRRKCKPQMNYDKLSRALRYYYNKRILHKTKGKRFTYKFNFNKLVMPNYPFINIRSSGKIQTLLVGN
Method in brief: as §1

ELF1 = ELF1 (Homo sapiens, UniProt P32519 1-619); settings: protein: recombinant; tags: N-terminal GST; dsDNA, one strand shown
Method in brief: as §1

SPI1 = SPI1 (Homo sapiens, UniProt P17947 1-270); settings: protein: recombinant; tags: N-terminal GST; dsDNA, one strand shown
Method in brief: as §1

ELK4 = target: T9, ELK4 (Homo sapiens, UniProt P28324-2 1-405); settings: protein: recombinant; tags: N-terminal GST; dsDNA, one strand shown
T9 sequence: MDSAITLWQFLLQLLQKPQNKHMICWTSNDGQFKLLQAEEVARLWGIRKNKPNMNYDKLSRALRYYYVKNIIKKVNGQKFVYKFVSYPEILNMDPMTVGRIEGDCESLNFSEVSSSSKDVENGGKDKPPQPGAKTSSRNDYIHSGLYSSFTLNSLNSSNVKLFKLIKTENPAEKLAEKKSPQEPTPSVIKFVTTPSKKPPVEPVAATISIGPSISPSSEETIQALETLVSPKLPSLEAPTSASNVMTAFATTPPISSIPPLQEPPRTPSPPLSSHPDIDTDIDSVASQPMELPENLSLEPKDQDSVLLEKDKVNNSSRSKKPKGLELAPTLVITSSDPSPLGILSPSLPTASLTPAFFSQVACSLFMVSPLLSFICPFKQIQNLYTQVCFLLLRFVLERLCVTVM
Method in brief: as §1

HSF1, sequence (Q00613 whole entry): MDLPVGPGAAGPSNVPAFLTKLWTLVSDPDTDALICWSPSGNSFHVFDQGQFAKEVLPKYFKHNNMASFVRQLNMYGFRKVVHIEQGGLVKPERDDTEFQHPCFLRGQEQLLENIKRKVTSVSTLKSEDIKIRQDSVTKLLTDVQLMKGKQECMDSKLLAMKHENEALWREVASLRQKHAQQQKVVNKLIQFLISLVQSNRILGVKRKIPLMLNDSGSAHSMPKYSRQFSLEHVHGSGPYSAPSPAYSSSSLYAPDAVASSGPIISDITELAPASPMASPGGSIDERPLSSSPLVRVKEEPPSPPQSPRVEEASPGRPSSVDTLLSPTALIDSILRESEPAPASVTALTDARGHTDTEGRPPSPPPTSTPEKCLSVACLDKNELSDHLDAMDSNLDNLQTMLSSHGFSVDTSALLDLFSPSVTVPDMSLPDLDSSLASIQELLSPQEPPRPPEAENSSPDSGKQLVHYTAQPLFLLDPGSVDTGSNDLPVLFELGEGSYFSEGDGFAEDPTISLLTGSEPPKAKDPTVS
SPIB, sequence (Q01892 whole entry, the tested form may be a part): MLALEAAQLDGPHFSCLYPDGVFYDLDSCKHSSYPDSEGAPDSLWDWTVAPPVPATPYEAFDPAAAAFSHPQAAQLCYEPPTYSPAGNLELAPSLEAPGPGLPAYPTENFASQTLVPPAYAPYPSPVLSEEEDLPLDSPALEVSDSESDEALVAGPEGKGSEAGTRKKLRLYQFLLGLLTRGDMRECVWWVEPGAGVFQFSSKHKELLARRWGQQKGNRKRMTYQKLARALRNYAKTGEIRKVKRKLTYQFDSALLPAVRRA
ELF4, sequence (Q99607 whole entry): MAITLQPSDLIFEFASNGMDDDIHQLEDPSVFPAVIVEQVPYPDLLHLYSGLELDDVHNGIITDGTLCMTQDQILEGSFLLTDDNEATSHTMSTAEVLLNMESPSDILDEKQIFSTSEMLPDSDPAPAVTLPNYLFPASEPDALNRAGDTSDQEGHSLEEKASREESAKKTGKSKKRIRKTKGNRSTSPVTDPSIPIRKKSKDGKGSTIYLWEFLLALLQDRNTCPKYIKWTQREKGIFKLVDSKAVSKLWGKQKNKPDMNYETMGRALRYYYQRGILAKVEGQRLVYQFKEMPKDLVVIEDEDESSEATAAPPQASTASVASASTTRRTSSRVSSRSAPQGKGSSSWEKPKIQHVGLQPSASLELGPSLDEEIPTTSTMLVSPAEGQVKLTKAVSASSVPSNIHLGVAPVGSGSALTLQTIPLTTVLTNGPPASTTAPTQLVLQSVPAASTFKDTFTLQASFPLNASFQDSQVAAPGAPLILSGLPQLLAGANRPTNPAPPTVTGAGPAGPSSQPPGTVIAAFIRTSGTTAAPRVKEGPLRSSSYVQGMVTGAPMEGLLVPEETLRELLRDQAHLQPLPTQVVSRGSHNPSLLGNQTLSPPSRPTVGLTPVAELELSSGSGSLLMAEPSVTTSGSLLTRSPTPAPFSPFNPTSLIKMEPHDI
ELF1, sequence (P32519 whole entry): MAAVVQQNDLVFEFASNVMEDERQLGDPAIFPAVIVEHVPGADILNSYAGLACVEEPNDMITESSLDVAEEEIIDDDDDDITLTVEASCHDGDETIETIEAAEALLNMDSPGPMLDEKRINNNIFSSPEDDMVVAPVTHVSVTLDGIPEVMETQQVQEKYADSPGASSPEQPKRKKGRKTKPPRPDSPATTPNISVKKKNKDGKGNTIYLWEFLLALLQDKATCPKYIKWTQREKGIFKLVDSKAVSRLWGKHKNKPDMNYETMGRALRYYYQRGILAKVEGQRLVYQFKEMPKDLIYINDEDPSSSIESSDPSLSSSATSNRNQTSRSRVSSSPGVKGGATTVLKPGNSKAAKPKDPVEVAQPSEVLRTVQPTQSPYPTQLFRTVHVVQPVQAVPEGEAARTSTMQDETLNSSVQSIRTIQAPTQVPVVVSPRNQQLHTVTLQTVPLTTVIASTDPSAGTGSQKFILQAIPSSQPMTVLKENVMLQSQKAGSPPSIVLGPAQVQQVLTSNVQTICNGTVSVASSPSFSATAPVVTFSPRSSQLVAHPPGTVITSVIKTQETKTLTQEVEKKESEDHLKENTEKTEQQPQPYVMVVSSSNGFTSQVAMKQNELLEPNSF
ETV1, sequence (P50549 whole entry): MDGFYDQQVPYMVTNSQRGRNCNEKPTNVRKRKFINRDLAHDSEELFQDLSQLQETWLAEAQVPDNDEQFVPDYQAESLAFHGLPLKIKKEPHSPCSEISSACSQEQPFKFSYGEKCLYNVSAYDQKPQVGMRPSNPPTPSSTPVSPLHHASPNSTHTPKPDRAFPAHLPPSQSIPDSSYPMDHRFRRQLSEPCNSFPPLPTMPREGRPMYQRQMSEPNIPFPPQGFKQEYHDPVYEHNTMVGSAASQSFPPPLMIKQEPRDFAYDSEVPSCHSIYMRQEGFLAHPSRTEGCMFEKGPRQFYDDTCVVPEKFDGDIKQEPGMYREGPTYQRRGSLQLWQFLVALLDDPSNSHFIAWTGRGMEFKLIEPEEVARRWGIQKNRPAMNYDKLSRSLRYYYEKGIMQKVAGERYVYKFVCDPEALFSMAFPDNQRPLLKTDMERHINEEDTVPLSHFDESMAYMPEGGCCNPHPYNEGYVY
CRX, sequence (O43186 whole entry): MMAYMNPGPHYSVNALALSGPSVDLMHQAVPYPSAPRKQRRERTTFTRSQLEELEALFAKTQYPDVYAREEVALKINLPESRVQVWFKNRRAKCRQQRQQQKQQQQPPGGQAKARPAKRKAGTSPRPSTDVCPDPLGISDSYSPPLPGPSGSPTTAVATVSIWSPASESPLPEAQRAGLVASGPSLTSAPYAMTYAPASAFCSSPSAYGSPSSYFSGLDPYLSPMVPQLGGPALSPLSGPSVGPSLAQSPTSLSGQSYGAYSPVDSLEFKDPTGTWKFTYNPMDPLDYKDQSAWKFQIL

With GATTCG the binding signal (SPIB) was 1.04 fold enrichment (6-mer frequency, TF over GST control), the binding signal (HSF1) was 1.23 fold enrichment (6-mer frequency, TF over GST control) and the binding signal (SPIC) was 1.16 fold enrichment (6-mer frequency, TF over GST control). For the same sequence, the binding signal (ELF4) was 1.05 fold enrichment (6-mer frequency, TF over GST control), the binding signal (ETV2) was 1.02 fold enrichment (6-mer frequency, TF over GST control) and the binding signal (ELF3) was 1.09 fold enrichment (6-mer frequency, TF over GST control). For the same sequence, the binding signal (CRX) was 1.06 fold enrichment (6-mer frequency, TF over GST control), the binding signal (ETV1) was 1.03 fold enrichment (6-mer frequency, TF over GST control) and the binding signal (ETV3L) was 1.06 fold enrichment (6-mer frequency, TF over GST control). The binding signal (ETS2) was 1 fold enrichment (6-mer frequency, TF over GST control), the binding signal (SPDEF) was 1 fold enrichment (6-mer frequency, TF over GST control) and the binding signal (ETV7) was 1.01 fold enrichment (6-mer frequency, TF over GST control). The binding signal (ETV3) was 1 fold enrichment (6-mer frequency, TF over GST control).
GCCAGA was tested, and the binding signal (HSF1) was 1.02 fold enrichment (6-mer frequency, TF over GST control).
For TGAAAG, the binding signal (ELF1) was 1.05 fold enrichment (6-mer frequency, TF over GST control), the binding signal (SPI1) was 1.05 fold enrichment (6-mer frequency, TF over GST control) and the binding signal (SPIB) was 1.04 fold enrichment (6-mer frequency, TF over GST control). For the same sequence, the binding signal (HSF1) was 1.08 fold enrichment (6-mer frequency, TF over GST control), the binding signal (SPIC) was 1.01 fold enrichment (6-mer frequency, TF over GST control) and the binding signal (ELF4) was 1.01 fold enrichment (6-mer frequency, TF over GST control). For the same sequence, the binding signal (ELK4) was 1.06 fold enrichment (6-mer frequency, TF over GST control), the binding signal (ETV3L) was 1.04 fold enrichment (6-mer frequency, TF over GST control) and the binding signal (ETS2) was 1.01 fold enrichment (6-mer frequency, TF over GST control).
